HT1080 IDH1KD tx – qHTS for induction of synthetic lethality in tumor cells producing 2HG: qHTS for the HT-1080-IDH1KD cell line; Potency, µM (doses to about 46.1 µM), for inactives: top-dose activity, negative = toxicity, hits mostly cytotoxic; HT-1080 IDH1 knockdown viability, ATP luminescence, 48 h; AID 686971, 2013; 2% of 360,000 active;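 note: potency is the fitted concentration of half-maximal effect; 0% = DMSO wells and -100% = cell-free medium wells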
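Cytotoxicity counter-line: IDH1KD HT-1080, 48 h, CellTiter-Glo. Curves classed by r2, magnitude and activity.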
TDP1 cell CPT – qHTS for Inhibitors of human tyrosyl-DNA phosphodiesterase 1 (TDP1): qHTS in cells in presence of CPT; chicken DT40 Tdp1-/-;hTDP1 cells + 20 nM CPT, ATP luminescence, 48 h; Potency, µM (highest dose often 46.2 µM), for the others: at the top dose activity change, negative = growth inhibition, hits mostly inhibitors; 12% of 420,000 active; AID 686979, 2013; note: potency is the fitted concentration of half-maximal effect; nearly all actives have a fitted effect of over 55% in size
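Chicken DT40 Tdp1-/- cells complemented with human TDP1, 400 cells/well, exposed to compounds plus 20 nM camptothecin for at least 48 h at 37 C; viability read as ATP content by CellTiter-Glo luminescence.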
HT1080-NT tox – qHTS for induction of synthetic lethality in tumor cells producing 2HG: qHTS for the HT-1080-NT fibrosarcoma cell line; Potency, µM (doses to about 46.1 µM), without a hit: at the top dose activity, negative = less viability, actives largely listed as cytotoxic; 1.6% of 360,000 active; HT-1080-NT fibrosarcoma viability, CellTiter-Glo ATP luminescence, 48 h;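 note: NT is the 2HG producing partner of a matched IDH1 knockdown line; potency is the fitted concentration of half-maximal effect; 0% = DMSO-treated cells and -100% = media-only wells without cells; nearly all actives have a fitted effect of over 55% in size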
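HT-1080-NT; 750 cells/well; 5% FBS RPMI; 48 h compound, 37 degrees C; CellTiter-Glo luminescence; curve fitting and curve-class assignment.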
12-LOX inh – Primary qHTS assay for inhibitors of human arachidonate 12S-lipoxygenase (ALOX12): Round 2. purified 12hLO, xylenol orange hydroperoxide absorbance. Potency, µM (highest dose often 108 µM), inactives show at the highest dose activity change, negative = inhibition, most hits filed as inhibitors. 1.1% of 580,000 active. AID 1671190, 2021; note: potency is the fitted concentration of half-maximal effect
Target sequence (P18054 whole entry, looked up): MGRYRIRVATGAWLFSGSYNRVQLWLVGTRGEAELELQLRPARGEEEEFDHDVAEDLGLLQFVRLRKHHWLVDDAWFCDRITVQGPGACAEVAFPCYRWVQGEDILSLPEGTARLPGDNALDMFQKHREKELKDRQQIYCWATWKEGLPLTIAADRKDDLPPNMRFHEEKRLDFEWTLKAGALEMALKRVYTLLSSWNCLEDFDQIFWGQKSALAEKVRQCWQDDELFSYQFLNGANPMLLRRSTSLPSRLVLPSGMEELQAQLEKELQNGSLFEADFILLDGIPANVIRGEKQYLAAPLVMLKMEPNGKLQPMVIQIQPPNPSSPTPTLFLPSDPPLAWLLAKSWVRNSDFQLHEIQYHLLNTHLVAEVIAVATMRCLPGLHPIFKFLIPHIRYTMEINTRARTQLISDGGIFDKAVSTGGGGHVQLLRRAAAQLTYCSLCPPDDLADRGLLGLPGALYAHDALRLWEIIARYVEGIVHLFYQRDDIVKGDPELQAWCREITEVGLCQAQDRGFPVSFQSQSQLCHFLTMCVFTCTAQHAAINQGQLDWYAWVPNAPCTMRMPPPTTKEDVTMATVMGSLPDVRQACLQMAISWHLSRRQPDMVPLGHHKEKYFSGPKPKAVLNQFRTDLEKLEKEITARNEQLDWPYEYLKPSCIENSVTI
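Hydroperoxide product was detected by ferrous iron/xylenol orange as the 573 to 405 nm absorbance ratio. Arachidonic acid at 40 uM (final) was turned over for 30 min at room temperature by 150 nM human 12hLO, pH 7.0 Hepes buffer, after 15 min compound preincubation.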
IL-1B inflam inh – qHTS for Inhibitors of Inflammasome Signaling: IL-1-beta AlphaLISA Primary Screen. THP-1 LPS/ATP IL-1B secretion, AlphaLISA, 16 h; active compounds read low. activity change, % at 57.5 µM. 4.7% of 360,000 active. AID 743279, 2014; in the data active = activity change below about -50%; inconclusive = mostly about -30% to -49%
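THP-1 cells pretreated 1 hr with compounds (up to 57.5 uM final), then stimulated with LPS (250 ng/mL final) plus ATP (1.25 mM final); secreted IL-1B measured by AlphaLISA after 16 hr, decreased signal indicating inhibition.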
DT40 TDP1 no CPT – qHTS for Inhibitors of human tyrosyl-DNA phosphodiesterase 1 (TDP1): qHTS in cells in absence of CPT; DT40 Tdp1-/- hTDP1 cells, no CPT, ATP luminescence, 48 h; Potency, µM (highest dose often 46.2 µM), without a hit: at the highest dose activity change, negative = growth inhibition, hits mostly inhibitors; 15% of 420,000 active; note: potency is the fitted concentration of half-maximal effect; nearly all actives have a fitted effect of over 55% in size
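Luminescent ATP content (CellTiter-Glo) served as the growth readout. Knockout chicken DT40 cells expressing human TDP1 were exposed to compounds without camptothecin for a minimum 48 hr at 37 °C.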
Active calls of the source: *; ? = inconclusive; nt = not tested or not shown; [ ] = another dose, or the depositor's remark. The entries come from a sample that favours hits as a whole. Unless noted, calls come from the whole dose curve; as a rule, active = well fitted curve in the direction sought with a large enough effect; inconclusive = small, poorly fitted or top-dose-only effect, or another doubt; inactive = no such curve, though single readings can be large; an effect the other way counts as inactive or inconclusive. Unless noted, % is set by controls: 0 for no effect and ±100 for the full control effect.

SMILES | HT1080 IDH1KD tx | TDP1 cell CPT | HT1080-NT tox | 12-LOX inh | IL-1B inflam inh | DT40 TDP1 no CPT
Cc1ccnc2c1ccc1c(C)ccnc12 | 14.6µM* | 0.92µM* | 13µM* | nt | ? | 2.59µM*
CC(OC(=O)Cn1cnc2c1c(=O)n(C)c(=O)n2C)C(=O)Nc1ccc(F)c(F)c1F (stereo not drawn) | nt | nt | nt | 4.4% | nt | nt
CCc1ccc2oc(=O)cc(CN3CCN(Cc4ccccc4)CC3)c2c1 | -2.1% | ? | -11.6% | -7.5% | 9.4 | 20.6µM*
O=C(N/N=C/c1ccc([N+](=O)[O-])cc1)c1ccccc1OCc1ccccc1 | -10.2% | -15.4% | -13.4% | 5.5% | 21.1 | ?
O=S(=O)(c1ccccc1)c1ncc(C(F)(F)F)cc1O | 7.0% | 6.6% | 3.4% | 0.8% | -4.1 | 8.3%
COc1cc(SC)ccc1C(=O)N[C@H]1CCN2C(=O)N(c3cccc(SC)c3)C(=O)[C@@H]2C1 | nt | nt | nt | 8.8% | nt | nt
CCCOc1ccc(CN(C(=O)c2cc(=O)c3c(C)cc(C)cc3o2)C2CCS(=O)(=O)C2)cc1 (stereo not drawn) | nt | nt | nt | 4.6% | nt | nt
CCOC(=O)C(NC(=O)c1ccccc1Cl)(Nc1ccc(OC)cc1OC)C(F)(F)F (stereo not drawn) | nt | nt | nt | 9.0% | nt | nt
Cc1cccc(NC(=O)CSc2nc3sc(C)cc3c(=O)n2C)c1 | -5.3% | ? | -9.3% | ? | -2.1 | 23.1µM*
COc1cccc(CN2CCCC3(CCN(C(=O)c4cccnc4)C3)C2=O)c1OC (stereo not drawn) | nt | nt | nt | 16.7% | nt | nt
C/C(=N/NC(N)=S)c1ccc([N+](=O)[O-])cc1 | nt | nt | nt | -72.6% | nt | nt
CCOC(=O)c1ccc(NS(=O)C23CC4CC(CC(C4)C2)C3)cc1 (stereo not drawn) | -3.1%[9.24 µM] | ? | ? | 7.08µM* | 12.0 | -9.9%
CCOC(=O)C1(Cc2cccc(Cl)c2)CCCN(C(=O)c2cc(C)on2)C1 (stereo not drawn) | 4.2% | 18.4µM* | 5.3% | -1.2% | -1.0 | 20.6µM*
COc1cc(Cl)ccc1NC(=S)N(CCCN1CCOCC1)Cc1cn(C)c2ccccc12 | ? | 16.4µM* | ? | 1.9% | ? | 20.6µM*
O=[N+]([O-])c1cc([N+](=O)[O-])c(Oc2cccnc2Br)cc1NN1CCCCC1 | -3.1% | ? | -2.1% | -0.3% | -22.5 | ?
Cc1c(NC(=O)c2cccc3c(Cl)cccc23)cccc1-c1nc2ccccc2o1 | nt | 14.6µM* | nt | -14.8% | nt | 20.6µM*
O=C(N/N=C/c1cccc(O)c1)c1ccc(COc2ccccc2Br)cc1 | -21.0% | ? | -13.9% | 12.7% | -68.0* | ?
CC(=O)Nc1ccc(NC(=O)C2CCC(N3C(=O)C4C5C=CC(C6CC56)C4C3=O)CC2)cc1 (stereo not drawn) | -2.2% | -9.5% | -1.0% | 6.5% | 19.8 | -11.9%
O=C(C1CC1)N1CCC(Oc2cccc(C(=O)N3CCCCC3CCO)c2)CC1 (stereo not drawn) | 12.8% | -26.5% | 9.5% | 23.9% | 6.8 | 11.3%
COc1cccc(/C=C/C(=O)Nc2ccc3nc4n(c(=O)c3c2)CCCC4)c1OC | ? | 20.6µM* | ? | -2.9% | -10.3 | 18.4µM*
COc1ccccc1CCNC(=O)C(=O)NCC(c1cccs1)S(=O)(=O)c1ccc(C)cc1 (stereo not drawn) | nt | 14.6µM* | nt | -24.4% | nt | 20.6µM*
COc1ccc(O)c(/C=N/NC(=S)Nc2cccnc2)c1 | -21.8% | ? | -29.3% | 212.3% | 144.1 | 18.4µM*
COc1ccc(Nc2nnc(SCC(=O)NC(=O)Nc3ccc4c(c3)OCCO4)s2)cc1 | 6.5% | ? | 9.5% | -15.9% | 71.4 | 16.4µM*
Nc1nc2ccccc2[n+]([O-])n1 | nt | nt | nt | 11.0% | nt | nt
COc1cc2c(cc1OC)C1CC(=O)C(CC(C)C)CN1CC2 (stereo not drawn) | 1.9% | -24.6% | 4.1% | ? | 12.5 | -24.0%
SMILES | HT1080 IDH1KD tx | TDP1 cell CPT | HT1080-NT tox | 12-LOX inh | IL-1B inflam inh | DT40 TDP1 no CPT
COc1cc(NC(=O)c2ccc(-c3ccc(Br)cc3)o2)ccc1NC(=O)C(C)C | -8.0% | 14.6µM* | -6.5% | -3.0% | 0.0 | 18.4µM*
CCc1ccc(NC(=O)CSc2nc3n[nH]c(C)c3c(=N)n2-c2ccccc2C)cc1 | nt | ? | nt | -10.3% | nt | ?
O=C(CSc1nnc(CCc2ccccc2)n1-c1ccc(Cl)cc1)c1ccccc1 | 2.8% | ? | 4.3% | ? | -63.7* | 23.1µM*
Cc1noc(C)c1CC(=O)N1CC2CC(C1)[C@H]1CCCC(=O)N1C2 (stereo partly drawn) | nt | nt | nt | -16.1% | nt | nt
CCC(C)(C)C1CCC2(CC1)NC(=O)N(CC(=O)NC(C)CCc1ccccc1)C2=O (stereo not drawn) | -3.0% | ? | -2.9% | -18.9% | -4.7 | 11.6µM*
Cc1cccc(-c2nc(CSCC(=O)N3CCN(c4cccc(C)c4C)CC3)c(C)o2)c1 | nt | 18.4µM* | nt | -13.4% | nt | ?
COc1c(CC2CC(c3ccc(F)cc3)=NO2)cc2c(c1OC)OCO2 (stereo not drawn) | nt | nt | nt | 1.7% | nt | nt
COc1ccc(-n2nc(C(=O)NCC(=O)N3CCN(c4ccccc4F)CC3)c3ccccc3c2=O)cc1 | 12.5% | 18.4µM* | 0.0% | -0.5% | -8.4 | 23.1µM*
CC(C)C(=O)N/N=C/c1cccs1 | nt | nt | nt | -0.5% | nt | nt
O=C(c1cccs1)N(Cc1cccnc1)c1nc2c(Cl)cccc2s1 | nt | -21.3% | nt | -11.4% | nt | ?
O=C(Nc1ccccc1)C1=C[C@H](c2csc3ccccc23)C[C@H](OCCCCO)O1 | -19.7% | ? | -19.2% | ? | -29.0 | ?
CCc1ccc2oc(=O)cc(CN3CCN(c4ccc(F)cc4)CC3)c2c1 | -24.1% | ? | -23.1% | ? | 11.1 | 16.4µM*

Screening data as filed in PubChem BioAssay.
